Assay outcomes from PubChem.
FEN1 inh – inhibitors of human flap endonuclease 1. Potency, µM (highest dose often 114 µM), for inactives: at the highest dose activity change, negative = inhibition, most hits filed as inhibitors. actives 0.35% (n = 390,000). Recombinant FEN1 flap cleavage, fluorescence, 15 min. P39748; also: % is scaled to controls: 0 for no effect and ±100 for the full control effect; nearly all actives have a fitted effect of over 65% in size
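Recombinant FEN1 (10 nM) was preincubated with pin-transferred compounds for 15 min at room temperature, then flap DNA substrate (50 nM final) was added. Plates were read at 0 and 15 min, and normalized concentration–response data were fitted to a four-parameter Hill equation.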
WRN helicase inh – inhibitors of human WRN helicase; Q14191; WRN helicase unwinding, fluorescent forked duplex, kinetic; Potency, µM (series often up to 114 µM), without a hit: at the highest dose activity change, negative = inhibition, most hits filed as inhibitors; actives 0.46% (n = 360,000); AID 651768; also: % is scaled to controls: 0 for no effect and ±100 for the full control effect; nearly all actives have a fitted effect of over 55% in size
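WRN at 20 nM final preincubated with compound 15 min at room temperature; reaction started with 100 nM fluorophore/quencher forked duplex oligonucleotide and 2 mM ATP final. Unwinding followed kinetically by red fluorescence (ex 525, em 598 nm).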
Pol iota inh – inhibitors of human DNA polymerase iota; Potency, µM (doses to about 115 µM), inactives show top-dose activity, negative = inhibition, most hits filed as inhibitors; AID 588590; Q9UNA4; Pol iota fluorescent replication assay, 10 min; actives 1% (n = 390,000)
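Fluorescent replication assay read twice, at 0 min and 10 min after adding 50 nM (final) substrate. Enzyme (10 nM) and compounds were first incubated 15 min at room temperature; enzyme-free buffer wells were negative controls.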
POLB inh – DNA polymerase beta (human) inhibition; P06746; Pol beta primer extension/strand displacement, fluorescence kinetic; Potency, µM (doses to about 114 µM), inactives show top-dose activity change, negative = inhibition, actives largely listed as inhibitors; actives 1.3% (n = 340,000); AID 485314; also: % is scaled to controls: 0 for no effect and ±100 for the full control effect
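Homogeneous kinetic assay of primer extension and strand displacement by 10 nM Pol beta, preincubated 15 min at room temperature with compound before 50 nM substrate (final) was added. Read at 0 and 10 min; four-parameter Hill fit.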
Pol eta inh – DNA polymerase eta (human) inhibition. Q9Y253. recombinant Pol eta, fluorescent DNA replication assay. Potency, µM (top dose mostly 114 µM), inactives show at the highest dose activity change, negative = inhibition, usual class: inhibitors. actives 1.2% (n = 390,000); also: % is scaled to controls: 0 for no effect and ±100 for the full control effect
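Pol eta (10 nM) was preincubated with compounds for 15 min at room temperature, after which fluorescent replication substrate (50 nM final) was added to start the reaction. Fluorescence was read kinetically at 0 and 10 min.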
POLK inh – inhibitors of human DNA polymerase kappa; purified Pol kappa, fluorescent DNA synthesis assay, 10 min; Potency, µM (titrated, usually from 107 µM), for the others: top-dose activity, negative = inhibition, most hits filed as inhibitors; actives 0.53% (n = 400,000); AID 588579; also: % is scaled to controls: 0 for no effect and ±100 for the full control effect
Target sequence (Q9UBT6 whole entry, looked up): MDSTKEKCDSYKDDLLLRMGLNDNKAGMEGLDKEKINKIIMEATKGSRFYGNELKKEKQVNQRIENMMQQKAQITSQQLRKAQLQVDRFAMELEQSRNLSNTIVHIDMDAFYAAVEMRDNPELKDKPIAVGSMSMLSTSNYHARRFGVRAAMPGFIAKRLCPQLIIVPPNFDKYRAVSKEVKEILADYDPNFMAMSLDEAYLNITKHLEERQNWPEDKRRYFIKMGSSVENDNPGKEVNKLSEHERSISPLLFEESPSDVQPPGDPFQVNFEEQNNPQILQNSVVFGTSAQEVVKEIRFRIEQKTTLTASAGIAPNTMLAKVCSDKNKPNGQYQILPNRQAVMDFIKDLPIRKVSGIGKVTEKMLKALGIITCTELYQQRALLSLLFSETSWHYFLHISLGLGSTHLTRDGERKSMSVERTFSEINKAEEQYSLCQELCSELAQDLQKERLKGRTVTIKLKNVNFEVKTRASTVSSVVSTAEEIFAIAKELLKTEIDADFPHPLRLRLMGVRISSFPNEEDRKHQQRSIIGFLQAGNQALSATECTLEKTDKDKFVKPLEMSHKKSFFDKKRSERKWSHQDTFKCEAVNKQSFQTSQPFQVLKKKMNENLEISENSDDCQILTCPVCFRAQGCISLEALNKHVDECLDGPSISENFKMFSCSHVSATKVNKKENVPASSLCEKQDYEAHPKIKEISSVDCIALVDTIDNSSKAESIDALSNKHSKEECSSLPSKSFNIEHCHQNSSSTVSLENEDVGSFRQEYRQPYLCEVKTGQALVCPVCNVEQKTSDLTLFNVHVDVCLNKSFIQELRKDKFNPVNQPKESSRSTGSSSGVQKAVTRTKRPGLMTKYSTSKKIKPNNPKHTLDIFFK
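Inhibition of 10 nM Pol kappa is measured by a fluorescent read-out at 0 and 10 min following addition of 50 nM substrate (final), with a 15-min room-temperature compound preincubation.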
* hit, by the source's call; [ ] = dose if it differs, or a comment. Rows were chosen to be rich in hits. Some 2.4% of all compounds tested hit in one or more screens of this group. Calls follow the shape of the dose curve; as a rule, active = well fitted curve in the direction sought with a large enough effect; inconclusive = small, poorly fitted or top-dose-only effect, or another doubt; inactive = no such curve, though single readings can be large; an effect the other way counts as inactive or inconclusive. Potency is read from the fitted curve at half-maximal effect.

What do the screens show for `CCCC[C@H](NC(C)=O)C(=O)N[C@H]1CC(=O)NCCCC[C@@H](C(N)=O)NC(=O)[C@H](Cc2c[nH]c3ccccc23)NC(=O)[C@H](CCCN=C(N)N)NC(=O)[C@@H](Cc2ccccc2)NC(=O)[C@H](Cc2cnc[nH]2)NC1=O`?
POLK inh: 13%[60.1 µM]

Results for Cc1ccc(NC(=O)c2cc(-c3ccco3)nc3ccccc23)cc1S(=O)(=O)N1CCOCC1 ?
FEN1 inh: -1%; WRN helicase inh: inconclusive; Pol iota inh: 16µM*; POLB inh: 14µM*; Pol eta inh: inconclusive; POLK inh: -41%

Results for COc1ccc(OC)c(C(=O)COC(=O)CNC(=O)C2CCCCC2)c1 ?
FEN1 inh: -2%; WRN helicase inh: 8%; Pol iota inh: 6%; POLB inh: 6%; Pol eta inh: 2%; POLK inh: -9%

What do the screens show for `CC1=C(C#N)C(=O)N(C2CCS(=O)(=O)C2)C(=O)/C1=C\c1ccc(C)o1` (configuration not stated)?
POLB inh: 13µM*

Results for O=S(=O)(Nc1nc2ccccc2s1)c1cc(F)ccc1F ?
FEN1 inh: 5%; WRN helicase inh: -6%; Pol iota inh: 5%; POLB inh: -1%; Pol eta inh: -8%; POLK inh: -4%

What do the screens show for `COc1ccc(-n2c(=O)c3c4c(sc3n(CC(=O)Nc3cc(C)[nH]n3)c2=O)CCC4)c(OC)c1`?
FEN1 inh: -1%; WRN helicase inh: -3%; Pol iota inh: 79µM*; POLB inh: -5%; Pol eta inh: -2%; POLK inh: 0%

How did CN(C)/[N+]([O-])=N/Oc1ccc([N+](=O)[O-])cc1C(F)(F)F do in these assays?
FEN1 inh: -13%; Pol iota inh: 25%; POLK inh: -8%

Results for O=C(CCl)N(Cc1cc(=O)[nH]c2ccccc12)c1ccccc1 ?
FEN1 inh: -14%; WRN helicase inh: -4%; Pol iota inh: inconclusive; POLB inh: 29%; Pol eta inh: 50µM*; POLK inh: -3%

Results for COC/C=C/C1=CC2=CC(=O)C(C)(OC(=O)c3cnc4ccccc4n3)C(=O)C2=CN1C1CC1 (configuration not stated) ?
FEN1 inh: inconclusive; WRN helicase inh: -4%; Pol iota inh: inconclusive; Pol eta inh: inconclusive; POLK inh: -22%

How did CCN(CC)CCCNc1oc(-c2ccc(OC)cc2)nc1C#N do in these assays?
FEN1 inh: -3%; Pol iota inh: 13%; POLB inh: -12%; Pol eta inh: -15%; POLK inh: -7%[60.1 µM]

What do the screens show for `O=C(O)c1ccc(NC2=C(n3nnc4ccccc43)C(=O)c3ccccc3C2=O)cc1`?
FEN1 inh: 12%; WRN helicase inh: -2%[11.6 µM]; Pol iota inh: 40µM*; POLB inh: 1%; Pol eta inh: 4%; POLK inh: -23%

What do the screens show for `CC(C)(C)n1ncc2c(=O)n(Cc3cccc(C(F)(F)F)c3)cnc21`?
FEN1 inh: -21%; Pol iota inh: -20%; POLK inh: -15%

How did O=C(CCCN1C(=O)/C(=C\c2ccco2)SC1=S)Nc1ccc2ccccc2c1 do in these assays?
FEN1 inh: -4%; WRN helicase inh: 0%; Pol iota inh: 215%; POLB inh: 20µM*; Pol eta inh: inconclusive; POLK inh: -13%

What do the screens show for `COc1cc(NC(=O)CSc2ncc(S(=O)(=O)c3ccc(Br)cc3)c(=O)[nH]2)cc(OC)c1`?
FEN1 inh: 9%; Pol iota inh: inconclusive; POLB inh: 50µM*; Pol eta inh: inconclusive; POLK inh: -17%

Results for Cc1cccc(N2C(=O)CSC2c2cccnc2)c1 (configuration not stated) ?
FEN1 inh: 1%; WRN helicase inh: -14%; Pol iota inh: 1%; POLB inh: 100µM*; Pol eta inh: 0%; POLK inh: -9%

How did O=c1c(-c2ccccc2)coc2cc(O)cc(O)c12 do in these assays?
POLK inh: 1.8µM*

How did O=C(O)c1ccc(N=c2oc3cc(O)ccc3cc2C(=O)NCc2ccccc2)cc1 do in these assays?
FEN1 inh: inconclusive; WRN helicase inh: -17%; Pol iota inh: -32%; POLB inh: inconclusive; Pol eta inh: inconclusive; POLK inh: -11%

How did CCC(=O)Nc1ccc(C(=O)CSc2nnc(-c3ccccc3F)n2C2CC2)cc1 do in these assays?
FEN1 inh: 5%; WRN helicase inh: -6%; Pol iota inh: inconclusive; POLB inh: 28µM*; Pol eta inh: inconclusive; POLK inh: -32%

What do the screens show for `Cc1ccc(-c2ccc(CN3C(C)C(=O)N(Cc4cn(Cc5ccco5)nn4)CCS3(=O)=O)cc2)cc1` (configuration not stated)?
WRN helicase inh: -9%; Pol eta inh: -14%

What do the screens show for `O=C(O)/C(=C\c1cccc(F)c1)c1ccc(S(=O)(=O)N2CCCCC2)s1`?
FEN1 inh: 1%; WRN helicase inh: inconclusive; Pol iota inh: inconclusive; POLB inh: 22µM*; Pol eta inh: inconclusive; POLK inh: -20%

Results for Cc1csc(NC(=O)C2CC(=O)N(c3ccc4c(c3)OCCO4)C2)n1 (configuration not stated) ?
FEN1 inh: 17%; WRN helicase inh: 2%; Pol iota inh: 17%; Pol eta inh: 4%; POLK inh: -4%

What do the screens show for `COc1ccc(Cl)cc1NC(=O)c1cc2c(=O)n3ccccc3nc2s1`?
FEN1 inh: inconclusive; Pol iota inh: -25%; POLB inh: 7.1µM*; POLK inh: -7%

Results for COc1ccc(/C(O)=C2/C(=O)C(=O)N(Cc3cccnc3)C2c2ccccn2)cc1 (configuration not stated) ?
FEN1 inh: -1%; WRN helicase inh: -13%; Pol iota inh: -8%; POLB inh: 3%; Pol eta inh: -12%; POLK inh: -5%

What do the screens show for `O=S(=O)(c1ccc(OC(F)(F)F)cc1)N1CCN(c2nc(-c3ccccc3)nc3ccccc23)CC1`?
FEN1 inh: -17%; Pol iota inh: inconclusive; POLK inh: -77%

How did Cc1ccc(C)c2c(C)ccnc12 do in these assays?
FEN1 inh: 12%; Pol iota inh: 57%; POLK inh: -9%
